From PubChem BioAssay
A number with no mark means an inactive call. How the calls were made is not given here. Where a SMILES comes first, the peptide text is derived from it. [ ]: non-standard residue; d: D form. The star is where a group is joined. ξ: configuration not given here. Piv = CC(C)(C)C(=O)*; ξNva = CCCC(N)C(=O)O

These compounds were tested against Pantothenate synthetase (Mycobacterium tuberculosis (strain ATCC 25618 / H37Rv)) (UniProt P9WIL5) (assay: Coupled enzyme confirmation of inhibitors against recombinant Mtb PanC (AID 375;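 further: 0% = full reaction with vehicle and 100% = no enzyme background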)). Details: coupled enzyme assay; at 10 µM, hits give high values.
Sequence of Pantothenate synthetase (Mycobacterium tuberculosis (strain ATCC 25618 / H37Rv)) (P9WIL5 whole entry, looked up): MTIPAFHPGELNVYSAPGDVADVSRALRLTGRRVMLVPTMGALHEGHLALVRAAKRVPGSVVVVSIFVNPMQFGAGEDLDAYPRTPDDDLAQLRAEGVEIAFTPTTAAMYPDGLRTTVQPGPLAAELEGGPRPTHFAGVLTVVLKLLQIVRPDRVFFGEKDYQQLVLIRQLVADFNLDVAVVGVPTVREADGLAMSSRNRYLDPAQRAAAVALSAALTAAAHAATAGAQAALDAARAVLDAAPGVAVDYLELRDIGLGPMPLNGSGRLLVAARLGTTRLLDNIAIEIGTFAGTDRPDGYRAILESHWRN

Question: With COc1cccc(-c2cc(C(F)(F)F)n3ncc(C(=O)O)c3n2)c1 as the compound, how does the inhibition read?
Answer: Its inhibition is 0%.

Question: How did the inhibition turn out when Cc1nn(-c2ccc(F)cc2)c(C)c1NS(=O)(=O)c1ccc(Cl)cc1 was run?
Answer: Its inhibition is 11%.

Question: How did the inhibition turn out when CCN(CC)S(=O)(=O)c1ccc(C(=O)Oc2ccc3c(c2)OCO3)cc1 was run?
Answer: Its inhibition is 2%.

Question: CCCC(NC(=O)CNC(=O)C(C)(C)C)C(=O)O (stereo not drawn) (Piv-Gly-[ξNva]-OH) was tested. Which inhibition did it give?
Answer: The inhibition was 0%.

Question: CN(C)CCN1C(=O)C(O)=C(C(=O)c2cc3ccccc3o2)C1c1ccc(N(C)C)cc1 (stereo not given) was tested. Which inhibition did it give?
Answer: The inhibition was 0%.

Question: Which inhibition does the source give for CCCCc1cc(=O)oc2c(CN3CCCC3)c(O)c(Cl)cc12 here?
Answer: Its inhibition is 7%.

Question: Which inhibition does the source give for COCCCC/C(=N\OCCN)c1ccc(C(F)(F)F)cc1 here?
Answer: The inhibition was 0%.

Question: With COCCn1c(CN2CCN(c3cccc(Cl)c3)CC2)nc2c1c(=O)n(C)c(=O)n2C as the compound, how does the inhibition read?
Answer: Its inhibition is 0%.

Question: With CCN(CCNC(=O)C1CCN(S(C)(=O)=O)CC1)c1ccccc1 as the compound, how does the inhibition read?
Answer: The inhibition was 6%.

Question: For CCOc1ccccc1NC(=O)CCSc1nc2n[nH]c(C)c2c(=N)n1-c1ccccc1Cl, which inhibition is on record?
Answer: Its inhibition is 10%.

Question: With CCCCOc1ccc(C(=O)CCN2CCCCC2)cc1 as the compound, how does the inhibition read?
Answer: Its inhibition is 9%.

Question: How did the inhibition turn out when Cc1ccccc1NC(=O)CSc1nc(N)c(C#N)c(-c2cccs2)c1C#N was run?
Answer: Its inhibition is 0%.

Question: For O=C(Cc1c(O)c2ccccc2[nH]c1=O)NCc1ccc(F)cc1, which inhibition is on record?
Answer: The inhibition was 0%.

Question: With CC(=O)c1ccc(NS(=O)(=O)c2ccccc2)cc1 as the compound, how does the inhibition read?
Answer: The inhibition was 0%.

Question: For CCOc1ccccc1NC(=O)CC1Nc2cc(C)c(C)cc2NC1=O (stereo not given), which inhibition is on record?
Answer: The inhibition was 0%.

Question: For Cc1cccc(C)c1NC(=O)CC(NCc1ccco1)C(=O)O (stereo not given), which inhibition is on record?
Answer: Its inhibition is 0%.

Question: For Cc1nc2cc(NC(=O)N3CC4(C)CC3CC(C)(C)C4)ccc2n1C (stereo not given), which inhibition is on record?
Answer: Its inhibition is 8%.

Question: Which inhibition does the source give for O=C(Nc1ccc(Cl)cn1)c1cccnc1 here?
Answer: The inhibition was 0%.

Question: COc1ccccc1NC(=O)N1CCN(c2ccccc2F)CC1 was tested. Which inhibition did it give?
Answer: The inhibition was 0%.

Question: With C/C(Cl)=C\Cn1c(NCCc2ccccc2)nc2c1c(=O)n(C)c(=O)n2C as the compound, how does the inhibition read?
Answer: The inhibition was 1%.

Question: For O=S(CC(O)COCc1ccc(Cl)cc1)c1ccccn1 (stereo not given), which inhibition is on record?
Answer: Its inhibition is 0%.

Question: Which inhibition does the source give for CC1CCCC(C)N1C(=O)CSc1nnc(-c2cccs2)o1 (stereo not given) here?
Answer: The inhibition was 1%.

Question: For CCCC(=O)Nc1ccccc1-c1nnn(CC(=O)Nc2ccc(OCC)cc2)n1, which inhibition is on record?
Answer: The inhibition was 0%.

Question: With COC(=O)c1ccccc1NC(=O)c1ccc(-c2ccccc2F)o1 as the compound, how does the inhibition read?
Answer: Its inhibition is 0%.

Question: With O=C(CSc1nnc(COc2ccc(Cl)cc2)o1)OC1CCCCC1 as the compound, how does the inhibition read?
Answer: Its inhibition is 0%.

Question: Which inhibition does the source give for CCOC(=O)c1cnc(SCC)[nH]c1=O here?
Answer: The inhibition was 0%.

Question: For CCc1ncc(C(O)c2cccc(OC)c2OC)n1C (stereo not given), which inhibition is on record?
Answer: Its inhibition is 0%.

Question: How did the inhibition turn out when CCCn1nnnc1SCC(=O)c1ccc2c(c1)OCCO2 was run?
Answer: Its inhibition is 11%.

Question: COc1ccccc1NC(=O)c1oc2ccccc2c1NC(=O)c1cc(OC)c(OC)c(OC)c1 was tested. Which inhibition did it give?
Answer: The inhibition was 0%.

Question: Which inhibition does the source give for CCc1nn2c(=O)cc(CSc3nc4sc5c(c4c(=O)n3C)CCCC5)nc2s1 here?
Answer: Its inhibition is 0%.

Question: How did the inhibition turn out when CC(C(=O)NCc1cccnc1)N1C(=O)c2ccccc2C1=O (stereo not given) was run?
Answer: The inhibition was 0%.

Question: Which inhibition does the source give for O=C(NCC1CCCO1)c1ccc(C(=O)NCC2CCCO2)cc1 (stereo not given) here?
Answer: The inhibition was 0%.

Question: Which inhibition does the source give for O=C(c1ccc(CNc2c(N3CCCC3)c(=O)c2=O)cc1)N1CCc2ccccc2C1 here?
Answer: Its inhibition is 1%.

Question: With CCCn1c2ccccc2c2nnc(SCC(=O)Nc3ncccn3)nc21 as the compound, how does the inhibition read?
Answer: The inhibition was 8%.

Question: Which inhibition does the source give for COc1ccc(C2C(C(=O)c3sc(C)nc3C)=C(O)C(=O)N2CCN(C)C)cc1OC (stereo not given) here?
Answer: The inhibition was 0%.

Question: With Cc1ccc(S(=O)(=O)NCC(=O)N(CC(=O)NC2CCCCC2)Cc2ccco2)cc1 as the compound, how does the inhibition read?
Answer: The inhibition was 11%.

Question: With CC1CN(S(=O)(=O)c2ccc(Cl)c(C(F)(F)F)c2)CC(C)O1 (stereo not given) as the compound, how does the inhibition read?
Answer: Its inhibition is 0%.

Question: Which inhibition does the source give for COc1ccc(-c2cc3nc(C)c(CCC(=O)NCc4ccco4)c(C)n3n2)c(OC)c1 here?
Answer: The inhibition was 0%.

Question: For CC1=Nn2c(nnc2-c2ccc(F)cc2)SC1, which inhibition is on record?
Answer: Its inhibition is 0%.

Question: Which inhibition does the source give for CC(C)Oc1ccc(N2CC(C(=O)Nc3ccccc3F)CC2=O)cc1 (stereo not given) here?
Answer: Its inhibition is 0%.
